Experimental data published in PubChem BioAssay AID1159580 (chemical genetic matrix, 2015).
Several values for one entry are separate records, joined by “and”; a condition that tells them apart may be missing. Equal values may be shown once. Among all 5,500 compounds or so, about 2,000 (36%) were called active. About 18% were inconclusive and are not listed. No stated cut-off is given here; in the data, active means normalized growth mostly below about 0.91 (no sharp cut-off); inconclusive means no clear call, values can overlap the other calls; inactive means mostly above about 0.92. This is one part of the list.

Assay: chemical genetic growth profiling, strain panel (AID 1159580);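 further: tested at 20 µM; growth read once vehicle control cultures reached saturation at 30 °C; 1 = growth at the plate median or of vehicle wells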
Conditions: S. cerevisiae deletion strains, growth OD

Measured: normalized growth

Cc1ccc(C)c(OCCCC(C)(C)C(=O)O)c1
0.819 (inactive) and 0.823 (active): locus YJL095W, strain BCK1, stronger effect = lower value
inactive: locus YAL021C, strain ccr4, stronger effect = lower value 0.986 | locus YAL026C, strain drs2, stronger effect = lower value 0.919 | locus YAL030W, strain snc1, stronger effect = lower value 0.981 | locus YBL061C, strain skt5, stronger effect = lower value 0.975 | locus YBR009C, strain hhf1, stronger effect = lower value 0.957 | locus YBR021W, strain FUR4, stronger effect = lower value 0.926 | locus YBR023C, strain chs3, stronger effect = lower value 0.964 | locus YBR171W, strain sec66, stronger effect = lower value 0.948 | locus YBR229C, strain ROT2, stronger effect = lower value 0.939 | locus YBR231C, strain swc5, stronger effect = lower value 0.986 | locus YBR279W, strain paf1, stronger effect = lower value 0.983 | locus YCL011C, strain gbp2, stronger effect = lower value 0.978 | locus YCL016C, strain dcc1, stronger effect = lower value 0.949 | locus YCL061C, strain MRC1, stronger effect = lower value 0.968 | locus YCL069W, strain vba3, stronger effect = lower value 0.987 | locus YCR088W, strain abp1, stronger effect = lower value 0.982 | locus YDL005C, strain med2, stronger effect = lower value 0.982 | locus YDL040C, strain nat1, stronger effect = lower value 0.987 | locus YDL074C, strain BRE1, stronger effect = lower value 0.858 | locus YDL101C, strain DUN1, stronger effect = lower value 0.975 | locus YDL192W, strain arf1, stronger effect = lower value 0.931 | locus YDR001C, strain nth1, stronger effect = lower value 0.973 | locus YDR069C, strain doa4, stronger effect = lower value 0.987 | locus YDR159W, strain sac3, stronger effect = lower value 0.962 | locus YDR195W, strain ref2 1.1 | locus YDR297W, strain sur2, stronger effect = lower value 0.992 | locus YDR334W, strain swr1, stronger effect = lower value 0.99 | locus YDR335W, strain msn5, stronger effect = lower value 0.989 | locus YEL003W, strain gim4, stronger effect = lower value 0.97 | locus YEL037C, strain rad23, stronger effect = lower value 0.979 | locus YEL061C, strain CIN8 (second series), stronger effect = lower value 0.98 | locus YEL061C, strain CIN8, stronger effect = lower value 0.943 | locus YER015W, strain faa2, stronger effect = lower value 1.01 | locus YER016W, strain bim1, stronger effect = lower value 0.976 | locus YER110C, stronger effect = lower value 0.937 | locus YER111C, strain swi4, stronger effect = lower value 0.981 | locus YER155C, strain BEM2 (second series), stronger effect = lower value 1.03 | locus YER155C, strain BEM2, stronger effect = lower value 0.939 | locus YER167W, strain BCK2, stronger effect = lower value 0.959 | locus YFR010W, strain ubp6, stronger effect = lower value 0.991 | locus YGL167C, strain pmr1, stronger effect = lower value 0.963 | locus YGL173C, strain kem1, stronger effect = lower value 0.955 | locus YGL227W, strain vid30, stronger effect = lower value 0.984 | locus YGL240W, strain doc1, stronger effect = lower value 0.999 | locus YGL248W, strain PDE1, stronger effect = lower value 0.914 | locus YGL253W, strain hxk2, stronger effect = lower value 0.975 | locus YGR135W, strain pre9, stronger effect = lower value 0.895 | locus YGR252W, strain gcn5, stronger effect = lower value 0.794 | locus YHR013C, strain ard1, stronger effect = lower value 1.02 | locus YHR027C, strain rpn1, stronger effect = lower value 0.983 | locus YHR094C, strain hxt1, stronger effect = lower value 0.941 | locus YHR129C, strain ARP1, stronger effect = lower value 0.945 | locus YHR142W, strain chs7, stronger effect = lower value 0.957 | locus YHR200W, strain rpn10, stronger effect = lower value 0.924 | locus YIL066C, strain RNR3, stronger effect = lower value 0.936 | locus YIL073C, strain SPO22, stronger effect = lower value 0.891 | locus YIR030C, strain dcg1, stronger effect = lower value 0.931 | locus YJL092W, strain hpr5, stronger effect = lower value 0.979 | locus YJL095W, strain BCK1 (second series), stronger effect = lower value 0.983 | locus YJL115W, strain asf1, stronger effect = lower value 1 | locus YJL134W, strain LCB3, stronger effect = lower value 0.938 | locus YJL154C, strain vps35, stronger effect = lower value 0.994 | locus YJL164C, strain tpk1, stronger effect = lower value 0.979 | locus YJL166W, strain qcr8, stronger effect = lower value 0.975 | locus YJL168C, strain set2, stronger effect = lower value 0.941 | locus YJL187C, strain SWE1 (second series), stronger effect = lower value 0.942 | locus YJL187C, strain SWE1, stronger effect = lower value 0.985 | locus YJR043C, strain POL32, stronger effect = lower value 0.935 | locus YJR066W, strain TOR1, stronger effect = lower value 0.834 | locus YJR075W, strain HOC1, stronger effect = lower value 0.937 | locus YKL160W, strain elf1, stronger effect = lower value 0.968 | locus YKL190W, strain CNB1, stronger effect = lower value 0.962 | locus YKR026C, strain gcn3, stronger effect = lower value 0.976 | locus YKR091W, strain srl3, stronger effect = lower value 0.979 | locus YLL001W, strain dnm1, stronger effect = lower value 0.975 | locus YLL026W, stronger effect = lower value 0.976 | locus YLL041C, strain sdh2, stronger effect = lower value 0.98 | locus YLR027C, strain aat2, stronger effect = lower value 0.969 | locus YLR058C, strain SHM2, stronger effect = lower value 0.956 | locus YLR102C, strain apc9, stronger effect = lower value 0.949 | locus YLR221C, strain rsa3, stronger effect = lower value 0.959 | locus YLR258W, strain gsy2, stronger effect = lower value 0.942 | locus YLR320W, strain mms22, stronger effect = lower value 0.919 | locus YLR330W, strain CHS5, stronger effect = lower value 0.932 | locus YLR342W, strain FKS1, stronger effect = lower value 0.965 | locus YLR357W, strain rsc2, stronger effect = lower value 1.1 | locus YLR370C, strain arc18, stronger effect = lower value 0.948 | locus YLR371W, strain rom2, stronger effect = lower value 0.942 | locus YLR384C, strain iki3, stronger effect = lower value 0.987 | locus YML016C, strain PPZ1, stronger effect = lower value 0.951 | locus YML120C, strain ndi1, stronger effect = lower value 0.942 | locus YML124C, strain tub3, stronger effect = lower value 0.934 | locus YMR058W, strain fet3, stronger effect = lower value 0.963 | locus YMR078C, strain ctf18, stronger effect = lower value 0.918 | locus YMR125W, strain sto1, stronger effect = lower value 1.03 | locus YMR129W, stronger effect = lower value 0.983 | locus YMR205C, strain PFK2, stronger effect = lower value 0.986 | locus YMR231W, strain pep5, stronger effect = lower value 0.964 | locus YNL067W, strain RPL9B, stronger effect = lower value 0.956 | locus YNL071W, strain lat1, stronger effect = lower value 0.945 | locus YNL183C, strain NPR1, stronger effect = lower value 0.843 | locus YNL209W, strain ssb2, stronger effect = lower value 0.99 | locus YNL233W, strain BNI4, stronger effect = lower value 0.935 | locus YNL248C, strain rpa49, stronger effect = lower value 1.02 | locus YNL322C, strain KRE1 (second series), stronger effect = lower value 0.992 | locus YNR049C, strain mso1, stronger effect = lower value 0.982 | locus YOL012C, strain htz1 0.759 | locus YOR001W, strain rrp6, stronger effect = lower value 0.953 | locus YOR061W, strain CKA2, stronger effect = lower value 0.926 | locus YOR069W, strain VPS5, stronger effect = lower value 0.971 | locus YOR070C, strain gyp1, stronger effect = lower value 0.973 | locus YOR080W, strain dia2, stronger effect = lower value 1.01 | locus YOR083W, strain WHI5, stronger effect = lower value 0.982 | locus YOR106W, strain vam3, stronger effect = lower value 0.959 | locus YOR136W, strain idh2, stronger effect = lower value 0.989 | locus YOR265W, strain rbl2, stronger effect = lower value 1 | locus YOR270C, strain vph1, stronger effect = lower value 0.961 | locus YOR290C, strain snf2, stronger effect = lower value 0.906 | locus YOR316C, strain cot1, stronger effect = lower value 0.939 | locus YPL051W, strain arl3, stronger effect = lower value 0.923 | locus YPL055C, strain LGE1, stronger effect = lower value 0.925 | locus YPL078C, strain atp4, stronger effect = lower value 0.975 | locus YPL106C, strain sse1, stronger effect = lower value 1.15 | locus YPL240C, strain hsp82, stronger effect = lower value 0.977 | locus YPL241C, strain CIN2, stronger effect = lower value 0.948
0.95 (inactive) and 0.784 (active): locus YHR030C, strain SLT2, stronger effect = lower value
active: locus YCL029C, strain bik1, stronger effect = lower value 0.894 | locus YDL035C, strain GPR1, stronger effect = lower value 0.845 | locus YDL185W, strain tfp1, stronger effect = lower value 0.309 | locus YDR101C, strain arx1, stronger effect = lower value 0.872 | locus YDR137W, strain rgp1, stronger effect = lower value 0.699 | locus YDR162C, strain NBP2, stronger effect = lower value 0.832 | locus YDR318W, strain mcm21, stronger effect = lower value 0.866 | locus YDR388W, stronger effect = lower value 0.874 | locus YDR392W, strain spt3, stronger effect = lower value 0.58 | locus YDR502C, strain sam2, stronger effect = lower value 0.852 | locus YGL078C, strain dbp3, stronger effect = lower value 0.485 | locus YGL086W, strain mad1, stronger effect = lower value 0.877 | locus YHR079C, strain IRE1 (second series), stronger effect = lower value 0.869 | locus YHR079C, strain IRE1, stronger effect = lower value 0.833 | locus YIL125W, strain kgd1, stronger effect = lower value 0.356 | locus YJL129C, strain trk1, stronger effect = lower value 0.857 | locus YKL009W, strain mrt4, stronger effect = lower value 0.437 | locus YKL068W, stronger effect = lower value 0.923 | locus YKL085W, strain MDH1 (second series), stronger effect = lower value 0.492 | locus YKL085W, strain MDH1, stronger effect = lower value 0.492 | locus YKR001C, strain vps1, stronger effect = lower value 0.644 | locus YLR039C, strain RIC1, stronger effect = lower value 0.469 | locus YLR113W, strain HOG1, stronger effect = lower value 0.752 | locus YLR262C, strain YPT6 (second series), stronger effect = lower value 0.706 | locus YLR262C, strain YPT6, stronger effect = lower value 0.509 | locus YLR268W, strain sec22, stronger effect = lower value 0.845 | locus YLR342W, strain FKS1 (second series), stronger effect = lower value 0.751 | locus YLR418C, strain cdc73, stronger effect = lower value 0.824 | locus YML032C, strain rad52, stronger effect = lower value 0.847 | locus YMR223W, strain ubp8, stronger effect = lower value 0.865 | locus YMR307W, strain GAS1, stronger effect = lower value 0.481 | locus YNL250W, strain rad50, stronger effect = lower value 0.578 | locus YNL271C, strain bni1, stronger effect = lower value 0.452 | locus YNL298W, strain CLA4, stronger effect = lower value 0.202 | locus YNL307C, strain MCK1, stronger effect = lower value 0.649 | locus YNR052C, strain pop2, stronger effect = lower value 0.775 | locus YOL147C, strain pex11, stronger effect = lower value 0.908 | locus YOR144C, strain elg1, stronger effect = lower value 0.907 | locus YOR184W, strain ser1, stronger effect = lower value 0.675 | locus YOR231W, strain MKK1, stronger effect = lower value 0.803 | locus YPL256C, strain CLN2, stronger effect = lower value 0.825 | locus YPR119W, strain clb2, stronger effect = lower value 0.93 | locus YPR141C, strain kar3, stronger effect = lower value 0.817 | locus YPR163C, strain tif3, stronger effect = lower value 0.857 | locus YPR167C, strain met16, stronger effect = lower value 0.914 | strain wtn01, stronger effect = lower value 0.877
